Pf Dd2 inh – blocks in vitro growth of P. falciparum Dd2. P. falciparum Dd2 growth, SYBR Green, 72 h. Potency, µM (top dose mostly 28.9 µM), usual class: inhibitors. 120,000 compounds, 4.3% hits. AID 1347417; active = well fitted inhibition curve with a large enough effect; note: nearly all actives have a fitted effect of over 65% in size
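Infected erythrocytes (Dd2, 0.3% parasitemia, 2.5% hematocrit final) are added to compound in RPMI-1640/Albumax II medium, grown 72 h at 37C in low oxygen, then lysed with saponin/Triton-X containing SYBR Green and read by fluorescence.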
A number is an active result; - = inactive; [ ] = dose if it differs, or a comment. This is one part of a sample in which hits are shown more often than they occur.

SMILES | Pf Dd2 inh
OCCc1cc(CC2(NC3CCOCC3)COC2)no1 | -
COC(=O)Cc1c(C)c2ccc3c(c2oc1=O)CN(Cc1ccc(Cl)cc1)CO3 | 7.1µM
CO[C@H]1C(=O)N(C2CCN(C(=O)c3cnccc3C)CC2)[C@H]1c1ccncc1 | -
CC(=O)N[C@H]1CCN(C(=O)C[C@@H]2[C@H](O)CC[C@@H]3[C@]4(C)CO[C@@H](CNC(=O)c5cc(C)on5)O[C@@H]4CC[C@]32C)C1 | -
Cc1ncsc1CN1C(=O)CO[C@H](c2ccc(NC(=O)C3CCC3)cc2)[C@H]1CO | -
O=C(CC1N=C2c3ccccc3N=C(SCC(=O)Nc3ccc(F)cc3)N2C1=O)NCc1cccs1 (stereo not drawn) | -
Cc1ccc(NC(=O)c2cc(S(=O)(=O)N3CCCc4ccccc43)ccc2F)cc1F | -
CCCC(=O)N1CCC2(CC1)C(=O)N(CC)c1ccccc12 | -
O=C(NCC1CCN(c2cc(-c3ccccc3)[nH]n2)CC1)c1ccc[nH]1 | -
O=C1CCN(C(=O)Nc2ccccc2)CCCCCCN1 | -
CCOCCCNCc1ccc(-c2ccccc2)o1 | 11µM
CC(C)N1C(=O)C2(CCCC2)C1C(=O)N1CCC(N2CCCCC2)CC1 (stereo not drawn) | -
CCNc1ncnc2sc3c(c12)CCN(Cc1ccncc1)C3 | 12.6µM
COc1ccc(CN2CCC3(Cc4ccccc4CNC3=O)C2)cc1F (stereo not drawn) | -
O=C(O)C1CCc2nnc(C3CCN(C(=O)c4ccccc4)C3)n21 (stereo not drawn) | -
COCC(=O)N[C@@H]1CN(S(=O)(=O)Cc2ccccc2)CC[C@@H]1c1nc(C)no1 | -[5.79 µM]
Cc1ccc(-c2cn3c(n2)sc2cc(C(=O)NCCC4=CCCCC4)ccc23)cc1 | -
CC[C@H]1CN(C(=O)c2ccnc(Cl)c2)CC[C@H]1CC(=O)NCc1ccc2c(c1)OCO2 | -
CN1[C@@H](CCC(=O)N2CCc3ccccc32)CNC(=O)[C@@H]2[C@H]1CCN2Cc1ccc(S(C)(=O)=O)cc1 | -
CCOc1ccc(CC(=O)N2CCC(Cc3nc(-c4ccc(F)cc4)no3)CC2)cc1 | -
CCc1ccc(CN2CCC(C(=O)Nc3ccc(Oc4cccnc4)cc3)CC2)o1 | 11µM
CSc1cccc(N2C(=O)[C@@H]3C[C@@H](NC(=O)c4cccn4C)CCN3C2=O)c1 | 10µM
Cc1ccc(Nc2c(-c3ccc(C)s3)nc3ncccn23)cc1 | -
O=C(NC1CCN(c2cc(-c3ccc(Cl)cc3)[nH]n2)C1)c1cccnc1 (stereo not drawn) | -
O=C1CC(c2ccccc2)N(C(=O)C2CC2)CCCN(C(=O)c2c[nH]c3ccccc23)CCN1 (stereo not drawn) | -
SMILES | Pf Dd2 inh
COc1ccc(CC(=O)N2CCC3(C2)C(=O)N(CCc2ccccc2)c2ccccc23)cc1 (stereo not drawn) | -
COCCn1ncc(N2CCC(NC(=O)C(C)(C)C)CC2)cc1=O | -
CCn1c(NCc2ccc(OC)c(OC)c2)nc2ccccc21 | -
O=C(NC1CCCCC1)[C@H]1O[C@H](CCN2CCN(Cc3ccccc3)CC2)CC[C@@H]1O | -
Cc1ccccc1OCCCCn1c(C2CC(=O)N(c3ccccc3Cl)C2)nc2ccccc21 (stereo not drawn) | -
COc1ccc(-c2ccc3nnc(CNC(=O)COc4cccc(C)c4)n3n2)cc1 | -
CC1(C)[C@H](Cc2cc(CCO)on2)C[C@@H]1NCc1ccco1 | -
CCN(CC)CCCNC(=O)c1ccc2c(c1)sc1nc(-c3ccc(C)cc3)cn12 | 1.26µM
Cc1ccc(C(=O)N2CCC3(CC2)CC(N2CCN(CC(C)C)CC2)CCO3)s1 (stereo not drawn) | -
COc1cc2c(=O)c(S(=O)(=O)c3ccc(F)cc3)cn(Cc3ccccc3C)c2cc1OC | 11µM
Cc1cc(N2CCN(C)CC2)nc2ccc(NC(=O)Nc3cccc(Cl)c3)cc12 | 1µM
COc1ccc(CCc2nc3nccc(-c4ccccc4)n3n2)cc1OC | -
COc1ccccc1C(=O)N1CCCN(C)c2ccccc21 | -
COCc1nc(C2CCCN(C(=O)c3cccc(OC)c3OC)C2)no1 (stereo not drawn) | -
CCCCn1c(COc2cccc(OC)c2)nc2ccccc21 | -
CN(C)c1cc(N2CCCC(NC(=O)c3cccn3C)C2)ncn1 (stereo not drawn) | -[5.79 µM]
COCc1nc2nc(-c3ccccc3)c(-c3ccccc3OC)cc2n1C | -
CN(C)c1nc(-c2ccccc2)nc2c1CCN(C(=O)C1CCOC1)C2 (stereo not drawn) | -
O=C(c1ccc(Cl)cc1)N1CCOC(CN(C(=O)c2ccc(F)cc2)C2CCCC2)C1 (stereo not drawn) | -
Cc1ccccc1NC(=O)CN1C(=O)C(c2ccccc2)=NC12CCCCC2 | -
CC(=O)N1CCC([C@@H]2CN(Cc3cccc(F)c3F)C[C@H]2CO)CC1 | -
COCCOc1cc(C)c2c(c1C)C[C@H](C(C)C(=O)N1CCCCC1)CC2 (stereo partly drawn) | -
CCOc1ccc2c(n1)CCN(C(=O)c1cnccn1)C2 | -
Cc1ccc(C(=O)NCCn2ccn3nc(-c4cc(C)ccc4C)cc3c2=O)cc1 | -
CCCOc1cc(C)c2c(c1C)C[C@H]([C@H](C)C(=O)NCCOC)CC2 | -
SMILES | Pf Dd2 inh
Cc1ccc(-n2c(=O)c3cccnc3n2CC(=O)Nc2cccc(C)c2C)cc1 | 3.5µM
COc1ncccc1C(=O)N1CCCC(c2nnc(Cn3ccnc3)n2C)C1 (stereo not drawn) | -
Cc1ccc(NC(=O)c2cc3nc(-c4ccccc4)cc(-c4ccccc4)n3n2)cc1 | -
O=C(NCCCN1CCc2ccccc2C1)C1Cn2cccc2C(=O)N1Cc1ccccc1 (stereo not drawn) | 0.891µM
COC(=O)[C@@H]1Cc2c([nH]c3ccccc23)[C@H]2C[C@@H](NCCc3cnc[nH]3)C[C@@H](c3cccc(Cl)c3)N21 | -
O=C(C1CCCC1)N1CC2(CCCCN2Cc2cccnc2)Cc2ccccc21 (stereo not drawn) | 7.94µM
CC(C)n1ccnc1CN1CCc2onc(-c3ccc(Cl)cc3)c2C1 | 12.6µM
COc1ccc(C(=O)N2CCC(C(=O)Nc3ccc(OC)cc3OC)CC2)cc1 | -
O=C(Cc1ccc(F)cc1)N1CCC(c2n[nH]c(=O)n2-c2ccccc2)CC1 | -
Cc1ccc(-c2nnc(C3CN(C(=O)c4ccoc4)CC34CCOCC4)o2)cc1 (stereo not drawn) | -
CCS(=O)(=O)N1CCC(Cc2ncc(C)n2Cc2ccccc2)C1 (stereo not drawn) | 11µM
O=C(C1CCCC1)N1CC2(CCCN2Cc2cccnc2)Cc2ccccc21 (stereo not drawn) | 11.2µM
O=C(CCCCCn1c(=O)[nH]c2ccccc2c1=O)NCCc1ccccc1 | -
CN(Cc1cc2cc(F)ccc2[nH]1)C(=O)C1CCC(=O)N(C2CCCC2)C1 (stereo not drawn) | -
CCN1C(=O)C2(CCN(C(=O)N(C)C)CC2)c2ccccc21 | -
Cc1ccc(C(=O)NC2CCN(C(=O)N3CC4CC(C3)[C@H]3CCCC(=O)N3C4)CC2)cn1 (stereo partly drawn) | -
CCN1c2cc(C(=O)Nc3cc(F)ccc3F)ccc2C(=O)N2CCCCCC21 (stereo not drawn) | -

Source: PubChem BioAssay
